Targets with a hit are over-represented here; the source holds about 7,900 in all. About 0.6% of all pairs of compound and target were hits.
Tests used:
Assay in all cases: log2 fold change, soluble protein after heating vs DMSO (PISA); higher = thermal stabilisation; K562 cells, 10 uM, 30 min; active = over 0.2 and 3.5 SD of the protein, either way, in both replicates (recomputed)
[1] = compound: CC1=C(C=C(C=C1)NC(=O)C2=CC(=CC=C2)C(C)(C)C#N)NC3=CC4=C(C=C3)N=CN(C4=O)C
How it was run: (§1)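 Soluble protein was quantified by TMTpro 16plex LC-MS/MS after channel sums were equalised. It was obtained as the supernatant after 21,000xg for 90 min from pooled aliquots of K562 cells (2×10^6 cells/mL, 10 μM compound, 30 min) heated for 3 min across 48°C-58°C and extracted in PBS with 0.5% NP-40 at 4°C. Thermal stability values are relative to control samples and come from duplicates. They are given as log2 fold changes.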

[2] = compound: CC1=C(C=C(C=C1)NC(=O)C2=CC(=CC=C2)N(C)C)NC(=O)C3=CC=C(C=C3)O
How it was run: as §1

[3] = compound: CC1=CC=C(C=C1)SC2=C3C=C(SC3=CN=C2)C(=O)N
How it was run: as §1

[4] = compound: CC1=NC(=CC=C1)C2=C(N=C(N2)C(C)(C)C)C3=CC4=NC=CN=C4C=C3
How it was run: as §1

Nexturastat A = compound: CCCCN(Cc1ccc(C(=O)NO)cc1)C(=O)Nc1ccccc1 [Nexturastat A]
How it was run: as §1

vemurafenib = compound: CCCS(=O)(=O)Nc1ccc(F)c(C(=O)c2c[nH]c3ncc(-c4ccc(Cl)cc4)cc23)c1F [vemurafenib]
How it was run: as §1

[5] = compound: CCCS(=O)(=O)Nc1ccc(F)c(C(=O)c2c[nH]c3ncc(Cl)cc23)c1F
How it was run: as §1

[6] = compound: CCCc1cc(C)[nH]c(=O)c1CNC(=O)c1cc(-c2ccnc(N3CCN(C)CC3)c2)cc2c1cnn2C(C)C
How it was run: as §1

givinostat = compound: CCN(CC)Cc1ccc2cc(COC(=O)Nc3ccc(C(=O)NO)cc3)ccc2c1 [givinostat]
How it was run: as §1

barasertib = compound: CCN(CCCOc1ccc2c(Nc3cc(CC(=O)Nc4cccc(F)c4)[nH]n3)ncnc2c1)CCOP(=O)(O)O [barasertib]
How it was run: as §1

[7] = compound: CC[C@@H]1C(=O)N(C)c2cnc(Nc3ccc(C(=O)NC4CCN(C)CC4)cc3OC)nc2N1C1CCCC1
How it was run: as §1

volasertib = compound: CC[C@@H]1C(=O)N(C)c2cnc(Nc3ccc(C(=O)N[C@H]4CC[C@H](N5CCN(CC6CC6)CC5)CC4)cc3OC)nc2N1C(C)C [volasertib]
How it was run: as §1

[8] = compound: CC[C@H](C)N1C=C(C2=C(C=C(C=C21)C3=CN=C(C=C3)N4CCNCC4)C(=O)NCC5=C(C=C(NC5=O)C)C)C
How it was run: as §1

epoxomicin = compound: CC[C@H](C)[C@@H](C(=O)N[C@@H]([C@@H](C)O)C(=O)N[C@@H](CC(C)C)C(=O)[C@]1(CO1)C)NC(=O)[C@H]([C@@H](C)CC)N(C)C(=O)C [epoxomicin]
How it was run: as §1

[9] = compound: CCn1c(C(=O)N(C2CC2)C2CC2)cc2c3c(ncn3C)c(Nc3cc(C)n(C)n3)nc21
How it was run: as §1

[10] = compound: CCn1cc(-c2ccnc3[nH]c(-c4cccc(CN(C)C)c4)cc23)c(-c2ccc(NC(=O)N(C)C)cc2)n1
How it was run: as §1

[11] = compound: CN(C)CC(=O)Nc1ccc2[nH]c(=O)c3ccccc3c2c1
How it was run: as §1

rosiglitazone = compound: CN(CCOC1=CC=C(C=C1)C[C@H]2C(=O)NC(=O)S2)C3=CC=CC=N3 (racemic) [rosiglitazone]
How it was run: as §1

[12] = compound: CN1C2=C(C3=C1C(=O)N(N=C3)CC4=CC(=CC=C4)N)SC(=C2)S(=O)C
How it was run: as §1

[13] = compound: CN1CCC(CNc2ccc3ncc(-c4cccc(OC(F)(F)F)c4)n3n2)CC1
How it was run: as §1

Measured: log2 fold change

RBM12 (UniProt Q9NTZ6)
UniProt Q9NTZ6, sequence (Q9NTZ6 whole entry, looked up): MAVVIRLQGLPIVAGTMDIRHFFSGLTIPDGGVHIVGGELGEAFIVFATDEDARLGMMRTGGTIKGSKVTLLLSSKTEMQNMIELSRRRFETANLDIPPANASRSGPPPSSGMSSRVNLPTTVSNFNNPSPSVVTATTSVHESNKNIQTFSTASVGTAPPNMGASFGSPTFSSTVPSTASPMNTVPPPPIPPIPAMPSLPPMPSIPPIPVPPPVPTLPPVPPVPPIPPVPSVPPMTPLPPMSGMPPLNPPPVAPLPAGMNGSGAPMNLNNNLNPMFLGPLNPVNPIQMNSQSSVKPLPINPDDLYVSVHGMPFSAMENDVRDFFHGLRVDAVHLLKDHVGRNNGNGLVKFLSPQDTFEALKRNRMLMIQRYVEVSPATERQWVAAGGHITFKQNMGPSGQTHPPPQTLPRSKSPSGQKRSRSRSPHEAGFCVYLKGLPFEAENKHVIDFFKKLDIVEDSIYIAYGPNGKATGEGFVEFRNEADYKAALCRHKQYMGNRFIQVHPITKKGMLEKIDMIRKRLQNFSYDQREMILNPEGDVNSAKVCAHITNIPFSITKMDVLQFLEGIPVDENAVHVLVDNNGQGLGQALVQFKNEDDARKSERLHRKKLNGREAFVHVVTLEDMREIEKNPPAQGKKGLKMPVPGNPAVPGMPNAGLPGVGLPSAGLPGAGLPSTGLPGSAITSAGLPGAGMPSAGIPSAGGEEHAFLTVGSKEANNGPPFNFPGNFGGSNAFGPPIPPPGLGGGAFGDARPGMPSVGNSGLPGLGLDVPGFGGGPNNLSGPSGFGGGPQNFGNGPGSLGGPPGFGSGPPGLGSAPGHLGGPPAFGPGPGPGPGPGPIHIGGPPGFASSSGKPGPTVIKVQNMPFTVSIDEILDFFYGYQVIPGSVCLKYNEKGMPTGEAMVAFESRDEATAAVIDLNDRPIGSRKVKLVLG
inactive: [1] 0.016 | [2] -0.101 | [3] 0.057 | [4] 0.116 | Nexturastat A -0.085 | vemurafenib 0.058 | [5] 0.136 | [6] 0.008 | givinostat 0.062 | barasertib 0.122 | [7] -0.181 | [8] 0.114 | epoxomicin 0.087 | [9] -0.08 | [10] -0.049 | [11] 0.053 | rosiglitazone 0.087 | [12] -0.033 | [13] -0.139
active: volasertib -0.437

RNASET2 (UniProt O00584)
UniProt O00584, sequence (O00584 whole entry, looked up): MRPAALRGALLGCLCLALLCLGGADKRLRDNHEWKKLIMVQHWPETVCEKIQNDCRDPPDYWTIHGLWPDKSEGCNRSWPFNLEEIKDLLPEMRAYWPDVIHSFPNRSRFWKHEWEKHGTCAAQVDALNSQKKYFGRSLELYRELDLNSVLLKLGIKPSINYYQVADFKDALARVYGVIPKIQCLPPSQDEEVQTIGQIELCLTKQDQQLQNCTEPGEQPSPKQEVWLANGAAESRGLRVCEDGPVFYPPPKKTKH
active: [7] -0.275 | [13] -0.413
inactive: [1] 0.007 | [2] 0.026 | [3] 0.033 | [4] 0.027 | Nexturastat A -0.079 | vemurafenib -0.019 | [5] 0.004 | [6] 0.001 | givinostat -0.006 | barasertib -0.013 | volasertib -0.196 | [8] 0.023 | epoxomicin -0.027 | [9] 0.039 | [10] 0.045 | [11] 0.036 | rosiglitazone -0.006 | [12] -0.036

RPP14 (UniProt O95059)
UniProt O95059, sequence (O95059 whole entry, looked up): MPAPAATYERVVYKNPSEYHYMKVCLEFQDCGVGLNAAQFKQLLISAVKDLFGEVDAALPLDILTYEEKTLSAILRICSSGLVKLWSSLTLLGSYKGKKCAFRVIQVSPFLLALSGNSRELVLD
active: [13] 0.244
inactive: [1] 0.086 | [2] 0.01 | [3] -0.031 | [4] -0.015 | Nexturastat A 0.129 | vemurafenib -0.004 | [5] 0.004 | [6] -0.037 | givinostat -0.116 | barasertib -0.087 | [7] 0.079 | volasertib 0.07 | [8] -0.048 | epoxomicin -0.06 | [9] 0.013 | [10] 0.08 | [11] -0.04 | rosiglitazone -0.021 | [12] -0.076

SH3GLB2 (UniProt Q9NR46)
UniProt Q9NR46, sequence (Q9NR46 whole entry, looked up): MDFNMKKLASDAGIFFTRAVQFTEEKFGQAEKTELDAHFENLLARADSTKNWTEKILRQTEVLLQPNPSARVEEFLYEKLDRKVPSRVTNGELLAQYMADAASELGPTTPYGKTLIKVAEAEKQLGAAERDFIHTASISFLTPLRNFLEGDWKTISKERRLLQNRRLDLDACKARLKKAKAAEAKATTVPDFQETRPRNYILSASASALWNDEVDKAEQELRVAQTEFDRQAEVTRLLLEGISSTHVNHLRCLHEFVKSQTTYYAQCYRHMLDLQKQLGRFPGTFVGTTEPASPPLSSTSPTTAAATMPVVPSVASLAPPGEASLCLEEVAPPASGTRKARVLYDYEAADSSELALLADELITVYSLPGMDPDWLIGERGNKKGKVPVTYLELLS
active: volasertib -0.378
inactive: [1] 0.047 | [2] -0.052 | [3] 0.025 | [4] 0.033 | Nexturastat A -0.064 | vemurafenib 0.058 | [5] 0.058 | [6] 0.021 | givinostat 0.049 | barasertib 0.051 | [7] -0.148 | [8] 0.072 | epoxomicin 0.041 | [9] -0.058 | [10] -0.101 | [11] 0.033 | rosiglitazone 0.041 | [12] 0.016 | [13] -0.254

SETD3 (UniProt Q86TU7)
UniProt Q86TU7, sequence (Q86TU7 whole entry, looked up): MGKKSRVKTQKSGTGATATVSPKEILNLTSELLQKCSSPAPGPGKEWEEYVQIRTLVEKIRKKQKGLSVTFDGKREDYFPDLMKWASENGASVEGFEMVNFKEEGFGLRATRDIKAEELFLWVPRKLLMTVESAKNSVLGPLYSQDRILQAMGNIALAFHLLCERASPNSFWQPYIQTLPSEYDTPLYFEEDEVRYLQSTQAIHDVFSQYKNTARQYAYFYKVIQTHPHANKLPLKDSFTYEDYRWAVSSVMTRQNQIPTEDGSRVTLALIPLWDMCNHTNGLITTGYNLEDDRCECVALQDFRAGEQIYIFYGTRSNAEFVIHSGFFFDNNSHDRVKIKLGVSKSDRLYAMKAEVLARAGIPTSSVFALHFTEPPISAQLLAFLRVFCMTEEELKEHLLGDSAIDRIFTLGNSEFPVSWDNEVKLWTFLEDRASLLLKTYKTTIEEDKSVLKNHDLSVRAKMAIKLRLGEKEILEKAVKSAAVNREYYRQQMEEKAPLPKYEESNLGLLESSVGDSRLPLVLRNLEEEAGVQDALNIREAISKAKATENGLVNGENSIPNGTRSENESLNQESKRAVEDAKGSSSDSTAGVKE
inactive: [1] -0.008 | [2] 0.029 | [3] -0.01 | [4] 0.046 | Nexturastat A -0.024 | vemurafenib 0.035 | [5] -0.01 | [6] 0.034 | givinostat -0.037 | barasertib 0.026 | [7] -0.017 | volasertib -0.018 | [8] 0.055 | epoxomicin -0.024 | [9] -0.004 | [10] -0.002 | [11] -0.02 | rosiglitazone 0.015 | [12] -0.056 | [13] 0.06

SCG3 (UniProt Q8WXD2)
UniProt Q8WXD2, sequence (Q8WXD2 whole entry, looked up): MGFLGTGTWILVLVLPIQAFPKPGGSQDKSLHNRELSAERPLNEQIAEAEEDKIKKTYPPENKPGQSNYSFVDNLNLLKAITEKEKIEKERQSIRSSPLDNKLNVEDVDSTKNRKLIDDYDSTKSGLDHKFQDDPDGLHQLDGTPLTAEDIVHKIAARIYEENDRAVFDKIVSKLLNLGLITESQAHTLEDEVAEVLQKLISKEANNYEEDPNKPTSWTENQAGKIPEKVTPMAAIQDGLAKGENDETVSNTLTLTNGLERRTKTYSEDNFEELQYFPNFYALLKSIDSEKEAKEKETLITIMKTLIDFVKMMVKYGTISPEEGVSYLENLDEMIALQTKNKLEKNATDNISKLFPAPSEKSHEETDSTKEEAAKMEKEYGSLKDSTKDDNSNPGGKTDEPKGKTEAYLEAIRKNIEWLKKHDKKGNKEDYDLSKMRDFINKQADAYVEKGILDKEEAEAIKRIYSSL
active: [13] 0.6
inactive: [1] 0.134 | [2] -0.105 | [3] -0.011 | [4] -0.05 | Nexturastat A -0.071 | vemurafenib 0.027 | [5] -0.041 | [6] 0.11 | givinostat -0.043 | barasertib 0.013 | [7] 0.04 | volasertib 0.134 | [8] -0.013 | epoxomicin -0.119 | [9] 0.048 | [10] 0.035 | [11] -0.099 | rosiglitazone -0.027 | [12] -0.116

RBM26 isoform 2 (UniProt Q5T8P6)
UniProt Q5T8P6, sequence (Q5T8P6 whole entry, looked up): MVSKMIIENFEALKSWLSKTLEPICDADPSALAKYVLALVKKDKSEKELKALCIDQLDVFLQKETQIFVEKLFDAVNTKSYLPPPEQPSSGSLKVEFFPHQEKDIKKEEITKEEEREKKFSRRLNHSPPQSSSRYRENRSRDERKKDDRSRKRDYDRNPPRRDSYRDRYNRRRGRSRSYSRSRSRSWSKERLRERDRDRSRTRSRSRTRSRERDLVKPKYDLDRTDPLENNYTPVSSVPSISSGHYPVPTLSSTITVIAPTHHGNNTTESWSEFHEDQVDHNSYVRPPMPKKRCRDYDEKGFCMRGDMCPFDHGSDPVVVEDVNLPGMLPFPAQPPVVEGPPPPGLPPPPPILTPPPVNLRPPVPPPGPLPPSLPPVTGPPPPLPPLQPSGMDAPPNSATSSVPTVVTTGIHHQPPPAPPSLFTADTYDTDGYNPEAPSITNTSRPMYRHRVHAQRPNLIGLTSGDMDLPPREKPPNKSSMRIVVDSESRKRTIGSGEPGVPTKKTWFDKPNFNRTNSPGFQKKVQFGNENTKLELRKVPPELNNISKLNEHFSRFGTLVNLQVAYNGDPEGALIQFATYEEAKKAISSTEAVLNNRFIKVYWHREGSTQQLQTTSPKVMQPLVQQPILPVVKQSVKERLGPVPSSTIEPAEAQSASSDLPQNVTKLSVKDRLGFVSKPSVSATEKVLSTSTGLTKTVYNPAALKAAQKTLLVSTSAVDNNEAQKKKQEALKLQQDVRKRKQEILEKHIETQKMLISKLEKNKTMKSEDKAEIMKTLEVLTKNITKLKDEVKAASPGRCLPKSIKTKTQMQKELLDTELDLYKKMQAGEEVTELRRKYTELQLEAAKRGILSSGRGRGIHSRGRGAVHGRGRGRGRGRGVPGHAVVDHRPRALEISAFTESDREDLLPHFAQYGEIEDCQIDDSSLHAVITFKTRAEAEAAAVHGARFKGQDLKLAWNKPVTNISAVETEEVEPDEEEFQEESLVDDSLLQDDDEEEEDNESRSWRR
inactive: [1] 0.122 | [2] -0.088 | [3] 0.033 | [4] 0.116 | Nexturastat A -0.184 | vemurafenib 0.143 | [5] 0.09 | [6] -0.014 | givinostat 0.097 | barasertib 0.079 | [7] -0.207 | volasertib -0.299 | [8] 0.151 | epoxomicin 0.098 | [9] -0.061 | [10] -0.069 | [11] 0.072 | rosiglitazone 0.094 | [12] -0.011 | [13] -0.177

SCPEP1 (UniProt Q9HB40)
UniProt Q9HB40, sequence (Q9HB40 whole entry, looked up): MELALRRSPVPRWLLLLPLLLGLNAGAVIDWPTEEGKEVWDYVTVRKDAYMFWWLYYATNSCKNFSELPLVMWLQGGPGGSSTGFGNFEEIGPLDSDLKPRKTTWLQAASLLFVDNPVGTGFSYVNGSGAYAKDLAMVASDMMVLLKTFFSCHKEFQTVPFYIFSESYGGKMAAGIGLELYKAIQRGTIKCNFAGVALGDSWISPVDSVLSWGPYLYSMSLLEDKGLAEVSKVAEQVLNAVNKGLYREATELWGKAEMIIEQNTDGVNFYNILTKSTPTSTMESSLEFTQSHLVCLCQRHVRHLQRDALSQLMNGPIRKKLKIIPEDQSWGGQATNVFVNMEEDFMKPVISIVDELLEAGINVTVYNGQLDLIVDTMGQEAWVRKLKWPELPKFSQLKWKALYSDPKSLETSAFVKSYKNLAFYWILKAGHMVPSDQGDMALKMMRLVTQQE
active: [7] -0.608 | volasertib -1.44 | [13] -0.846
inactive: [1] -0.003 | [2] 0.016 | [3] 0.05 | [4] 0.022 | Nexturastat A -0.035 | vemurafenib 0.002 | [5] 0.013 | [6] -0.028 | givinostat -0.031 | barasertib 0.012 | [8] -0.022 | epoxomicin 0.044 | [9] 0.011 | [10] -0.095 | [11] -0.001 | rosiglitazone 0.019 | [12] 0.019

Source: the supplement of paper PMC10849652
